Assay [1] concerns the target Serine/threonine-protein kinase PLK3 (Homo sapiens) (UniProt Q9H4B4). Particulars: at 1 µM; call rule not given here.
The target is the same in assay [2]. Particulars: at 10 µM.
Assay [3] addresses T1, cAMP-dependent protein kinase catalytic subunit PRKX (Homo sapiens) (UniProt P51817).
T1 sequence (whole entry): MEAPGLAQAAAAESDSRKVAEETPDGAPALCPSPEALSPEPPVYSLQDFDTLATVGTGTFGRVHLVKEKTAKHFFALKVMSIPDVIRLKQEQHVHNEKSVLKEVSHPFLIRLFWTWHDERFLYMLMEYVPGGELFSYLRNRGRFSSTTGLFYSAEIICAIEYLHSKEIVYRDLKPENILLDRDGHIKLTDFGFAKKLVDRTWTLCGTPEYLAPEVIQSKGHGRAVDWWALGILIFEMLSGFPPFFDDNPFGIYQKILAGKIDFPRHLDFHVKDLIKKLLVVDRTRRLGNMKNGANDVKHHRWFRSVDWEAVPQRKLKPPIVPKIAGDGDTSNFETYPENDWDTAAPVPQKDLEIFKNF
Conditions: at 1 µM.

For assay [4], the target named is T1, cAMP-dependent protein kinase catalytic subunit PRKX (Homo sapiens). Conditions: at 10 µM.
Assay [5] addresses Protein-tyrosine kinase 2-beta (Homo sapiens) (UniProt Q14289). Conditions: at 1 µM.
The target is the same in assay [6]. Conditions: at 10 µM.
The target in assay [7] is Receptor-interacting serine/threonine-protein kinase 2 (Homo sapiens) (UniProt O43353). Particulars: at 1 µM.
Chain of Receptor-interacting serine/threonine-protein kinase 2 (Homo sapiens) (O43353 whole entry): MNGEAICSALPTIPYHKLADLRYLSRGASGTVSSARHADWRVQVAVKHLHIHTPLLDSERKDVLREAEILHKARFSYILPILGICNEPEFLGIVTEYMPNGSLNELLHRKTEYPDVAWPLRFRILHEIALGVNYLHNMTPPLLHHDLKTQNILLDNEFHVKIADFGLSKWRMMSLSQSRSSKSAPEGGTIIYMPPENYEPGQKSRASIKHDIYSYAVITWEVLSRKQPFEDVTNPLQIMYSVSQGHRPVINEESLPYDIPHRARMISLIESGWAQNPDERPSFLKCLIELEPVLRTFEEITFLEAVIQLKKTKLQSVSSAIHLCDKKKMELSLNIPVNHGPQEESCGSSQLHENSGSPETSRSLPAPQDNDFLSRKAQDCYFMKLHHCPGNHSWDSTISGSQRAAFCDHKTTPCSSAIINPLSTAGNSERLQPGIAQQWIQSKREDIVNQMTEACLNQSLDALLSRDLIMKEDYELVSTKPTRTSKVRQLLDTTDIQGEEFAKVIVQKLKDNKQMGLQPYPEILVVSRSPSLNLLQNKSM
The target is the same in assay [8]. Particulars: at 10 µM.
Assay [9] concerns the target Rho-associated protein kinase 1 (Homo sapiens) (UniProt Q13464). Conditions: at 1 µM.
For assay [10] the target is unchanged. Particulars: at 10 µM.

The structures appear in SMILES notation.

Chain of Protein-tyrosine kinase 2-beta (Homo sapiens) (Q14289 whole entry, looked up): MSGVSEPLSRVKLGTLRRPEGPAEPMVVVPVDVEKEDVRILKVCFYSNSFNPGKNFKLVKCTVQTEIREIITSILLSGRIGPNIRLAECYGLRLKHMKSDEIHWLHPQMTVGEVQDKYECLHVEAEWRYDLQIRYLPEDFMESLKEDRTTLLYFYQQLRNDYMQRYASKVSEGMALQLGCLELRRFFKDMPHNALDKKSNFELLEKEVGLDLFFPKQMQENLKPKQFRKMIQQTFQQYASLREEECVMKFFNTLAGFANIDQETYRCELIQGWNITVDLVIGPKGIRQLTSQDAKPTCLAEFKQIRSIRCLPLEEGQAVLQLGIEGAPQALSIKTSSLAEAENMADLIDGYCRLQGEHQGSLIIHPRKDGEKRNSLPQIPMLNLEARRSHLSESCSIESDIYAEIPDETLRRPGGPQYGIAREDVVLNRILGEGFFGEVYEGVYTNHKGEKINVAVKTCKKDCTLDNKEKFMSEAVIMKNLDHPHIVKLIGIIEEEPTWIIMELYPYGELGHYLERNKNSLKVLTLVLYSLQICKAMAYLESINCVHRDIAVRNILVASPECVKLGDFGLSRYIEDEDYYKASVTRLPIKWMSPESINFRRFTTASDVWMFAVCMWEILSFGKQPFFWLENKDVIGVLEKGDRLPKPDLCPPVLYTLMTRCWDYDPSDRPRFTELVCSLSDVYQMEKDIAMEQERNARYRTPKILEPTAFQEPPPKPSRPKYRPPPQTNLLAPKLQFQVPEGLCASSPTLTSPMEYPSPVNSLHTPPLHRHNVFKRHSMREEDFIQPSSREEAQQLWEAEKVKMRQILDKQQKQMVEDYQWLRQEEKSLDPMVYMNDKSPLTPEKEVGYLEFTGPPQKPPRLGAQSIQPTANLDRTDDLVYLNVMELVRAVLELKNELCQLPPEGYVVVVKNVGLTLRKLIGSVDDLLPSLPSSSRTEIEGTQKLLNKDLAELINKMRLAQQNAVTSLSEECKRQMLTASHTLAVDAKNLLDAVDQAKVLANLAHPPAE
Chain of Rho-associated protein kinase 1 (Homo sapiens) (Q13464 2-1354 limits assumed): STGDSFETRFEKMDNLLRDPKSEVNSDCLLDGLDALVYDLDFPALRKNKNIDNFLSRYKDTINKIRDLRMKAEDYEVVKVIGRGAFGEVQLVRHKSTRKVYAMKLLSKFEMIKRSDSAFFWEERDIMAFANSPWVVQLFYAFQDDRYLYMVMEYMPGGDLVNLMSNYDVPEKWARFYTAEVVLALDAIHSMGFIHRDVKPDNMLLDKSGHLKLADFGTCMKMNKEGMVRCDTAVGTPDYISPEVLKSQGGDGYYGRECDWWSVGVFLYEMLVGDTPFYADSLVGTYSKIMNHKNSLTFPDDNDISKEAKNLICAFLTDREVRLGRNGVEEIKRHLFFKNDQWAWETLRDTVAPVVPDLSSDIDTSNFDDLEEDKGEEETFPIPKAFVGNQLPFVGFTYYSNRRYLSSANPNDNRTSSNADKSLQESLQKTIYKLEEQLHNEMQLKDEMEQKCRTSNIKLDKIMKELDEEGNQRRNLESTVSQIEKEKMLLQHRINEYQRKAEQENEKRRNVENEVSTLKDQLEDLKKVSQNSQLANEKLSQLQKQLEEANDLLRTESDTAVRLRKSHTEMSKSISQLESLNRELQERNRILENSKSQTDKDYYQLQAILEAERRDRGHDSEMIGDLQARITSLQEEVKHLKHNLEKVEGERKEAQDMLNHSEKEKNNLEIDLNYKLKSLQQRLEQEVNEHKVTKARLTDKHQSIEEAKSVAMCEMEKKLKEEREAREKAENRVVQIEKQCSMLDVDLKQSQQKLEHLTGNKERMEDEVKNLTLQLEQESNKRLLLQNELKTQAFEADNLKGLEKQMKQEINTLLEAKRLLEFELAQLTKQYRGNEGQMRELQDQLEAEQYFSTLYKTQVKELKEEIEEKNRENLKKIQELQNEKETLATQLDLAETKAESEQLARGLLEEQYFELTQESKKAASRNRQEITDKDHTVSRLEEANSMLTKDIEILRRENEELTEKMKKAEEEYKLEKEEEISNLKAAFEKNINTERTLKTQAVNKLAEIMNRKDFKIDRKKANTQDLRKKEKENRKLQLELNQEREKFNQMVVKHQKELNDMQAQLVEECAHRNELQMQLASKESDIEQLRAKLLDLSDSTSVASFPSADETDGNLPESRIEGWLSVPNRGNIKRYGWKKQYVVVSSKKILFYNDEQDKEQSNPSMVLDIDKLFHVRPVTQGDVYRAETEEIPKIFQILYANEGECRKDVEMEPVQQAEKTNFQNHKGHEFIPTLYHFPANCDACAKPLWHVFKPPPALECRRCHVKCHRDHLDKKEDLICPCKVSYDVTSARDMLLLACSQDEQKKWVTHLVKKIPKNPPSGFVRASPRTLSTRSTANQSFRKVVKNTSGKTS
Chain of Serine/threonine-protein kinase PLK3 (Homo sapiens) (Q9H4B4 whole entry, looked up): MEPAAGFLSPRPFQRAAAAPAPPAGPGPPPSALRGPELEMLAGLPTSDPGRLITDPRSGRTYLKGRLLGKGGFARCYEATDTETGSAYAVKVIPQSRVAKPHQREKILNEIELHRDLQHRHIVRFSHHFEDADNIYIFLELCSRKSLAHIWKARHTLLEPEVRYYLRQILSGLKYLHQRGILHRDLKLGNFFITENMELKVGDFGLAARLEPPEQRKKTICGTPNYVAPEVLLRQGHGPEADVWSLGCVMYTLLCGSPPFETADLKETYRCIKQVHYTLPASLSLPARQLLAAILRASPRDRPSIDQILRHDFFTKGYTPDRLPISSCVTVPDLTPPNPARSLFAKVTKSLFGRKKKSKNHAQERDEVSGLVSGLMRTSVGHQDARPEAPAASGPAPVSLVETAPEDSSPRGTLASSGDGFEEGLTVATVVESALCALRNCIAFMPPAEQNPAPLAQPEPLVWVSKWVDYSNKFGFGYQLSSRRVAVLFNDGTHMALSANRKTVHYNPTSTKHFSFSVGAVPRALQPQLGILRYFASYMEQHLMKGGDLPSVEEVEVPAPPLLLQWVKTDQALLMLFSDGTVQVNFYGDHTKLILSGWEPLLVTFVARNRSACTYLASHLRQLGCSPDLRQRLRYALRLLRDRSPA

On to `CN(C)c1ccc(/C=C2\C(=O)Nc3ccccc32)cc1`, for which the residual activity in assay [1] is 94% (inactive); in assay [2] it was 88%; in assay [3] it was 92%; in assay [4], 66%; in assay [5], 103%; in assay [6] it was 47%. Further, the residual activity in [7] came to 103%; in [8], 83%; in [9] it was 132%; in assay [10], 123%.

Consider `O=C1NC(=O)/C(=C/c2ccc3c(c2)OC(F)(F)O3)S1`, for which the residual activity in assay [1] is 94% (inactive); in [2], 96%; in assay [3], 88%; in assay [4] it was 77%; in [5], 135%; in assay [6], 101%. Further, the residual activity in assay [7] stood at 99%; in assay [8] it was 83%; in assay [9], 95%; in [10] it was 116%.

`Cn1nc2c3c(cccc31)C(=O)c1ccccc1-2`: the residual activity was 100% (inactive) in [1]; 90% in [2]; 72% in [3]; 86% in assay [4]; 106% in [5]; 76% in assay [6]. The residual activity in [7] was determined as 89%; in assay [8], 89%; in assay [10] it was 97%.

For the compound `Cc1cccc(-c2[nH]c(C(C)(C)C)nc2-c2ccc3c(c2)OCO3)n1`, the residual activity in assay [1] is 98% (inactive); in [2], 88%; in assay [6] it was 103%; in assay [7], 59%; in assay [8], 21%.

As to `O=c1c2ccccc2[nH]c(=S)n1CCN1CCC(=C(c2ccc(F)cc2)c2ccc(F)cc2)CC1`, the residual activity in [1] is 98% (inactive); in assay [2], 89%; in assay [3], 87%; in assay [4], 52%; in assay [5], 136%; in assay [6], 91%. The residual activity was 100% in assay [7], 101% in assay [8], 114% in assay [9] and 127% in [10].

Consider `CO[C@@H]1[C@H](N(C)C(=O)c2ccccc2)C[C@H]2O[C@]1(C)n1c3ccccc3c3c4c(c5c6ccccc6n2c5c31)C(=O)NC4`, for which the residual activity in [1] is 95% (inactive); in [2] it was 92%; in assay [3] it was 24%; in assay [4], 12%; in assay [5] it was 16%; in assay [6], 10%. Further, the residual activity in assay [7] was 88%; in assay [8], 70%; in assay [9] it was 110%; in assay [10] it was 115%.

As for `Nc1nc(Nc2ccc(S(N)(=O)=O)cc2)nn1C(=S)Nc1c(F)cccc1F`, the residual activity in assay [1] is 90% (inactive); in [2], 91%; in assay [3] it was 44%; in [4] it was 7%; in [5], 4%; in [6], 1%. Moreover, the residual activity amounted to 16% in assay [7], 29% in assay [8], 6% in assay [9] and 1% in assay [10].

Take `COc1ccc(CNc2nc(N(CCO)CCO)nc3c2ncn3C(C)C)cc1`: the residual activity in [1] is 97% (inactive); in assay [2], 95%; in assay [3] it was 95%; in assay [4], 101%; in assay [5] it was 83%; in [6], 85%. For the same compound, the residual activity came out at 83% in assay [7], 78% in assay [8], 121% in [9] and 109% in assay [10].

As for `C[C@@H](N)[C@H]1CC[C@H](C(=O)Nc2ccncc2)CC1`, the residual activity in [1] was 108% (inactive); in [2], 96%; in [3], 72%; in assay [4], 24%; in [7], 96%; in [9], 77%. Besides, the residual activity in assay [10] was found to be 31%.

Turning to `CCOc1cc2ncnc(Nc3cccc(Br)c3)c2cc1OCC`, the residual activity in assay [1] is 87% (inactive); in assay [2], 100%; in assay [3], 98%; in assay [4] it was 78%; in [5] it was 110%; in assay [6], 58%. Also, the residual activity in assay [7] came out at 24%; in assay [8], 12%; in assay [9], 94%; in [10], 95%.

As to `N#C/C(=C(\N)Sc1ccc(N)cc1)c1ccccc1C(F)(F)F`, the residual activity in assay [1] was 101% (inactive); in assay [2], 90%; in assay [3], 95%; in assay [4], 109%; in [5], 100%; in assay [6], 97%. Besides, the residual activity in assay [7] came to 93%; in [8] it was 98%; in assay [9] it was 110%; in assay [10] it was 103%.

For `COc1cc2ncnc(Nc3ccc(NC(=O)c4ccccc4)cc3)c2cc1OC`, the residual activity in assay [1] is 102% (inactive); in assay [2], 97%; in assay [4], 91%; in assay [5], 134%; in assay [6], 75%; in assay [7] it was 110%. Also, the residual activity in assay [8] was 77%.

As for `COc1cc2ncc(-c3ccccc3)nc2cc1OC`, the residual activity was 95% (inactive) in assay [1]; 93% in assay [2]; 88% in [3]; 76% in [4]; 76% in assay [6]; 58% in [8].

Regarding `CN(C)CCCn1cc(C2=C(c3c[nH]c4ccccc34)C(=O)NC2=O)c2ccccc21`, the residual activity in assay [1] was 101% (inactive); in [2] it was 104%; in [3] it was 103%; in assay [4], 38%; in assay [5], 115%; in assay [6] it was 42%. Besides, the residual activity in [7] stood at 90%; in assay [8] it was 77%; in assay [9], 83%; in [10], 89%.

`O=[N+]([O-])c1ccc(-c2nc(-c3ccc(F)cc3)c(-c3ccncc3)[nH]2)cc1`: the residual activity amounted to 108% in assay [2]; 132% in [3]; 26% in assay [4]; 114% in assay [5]; 105% in assay [6]; 19% in assay [7]. Besides, the residual activity in [8] was 25%; in assay [9], 122%; in assay [10] it was 118%.

In the case of `Cc1cc(Nc2nc(-c3ccccc3)nc3ccccc23)n[nH]1`, the residual activity in [3] is 81%; in [4] it was 38%; in assay [5], 20%; in [6], 4%; in [8], 63%; in [9], 120%. For the same compound, the residual activity in assay [10] came to 94%.

For the compound `CC#CC(=O)Nc1cc2c(Nc3ccc(F)c(Cl)c3)ncnc2cn1`, the residual activity in [1] is 96% (inactive); in assay [2], 82%; in assay [3], 100%; in assay [4] it was 93%; in assay [5] it was 120%; in [7], 82%. Besides, the residual activity in assay [8] came to 60%; in assay [9], 99%; in assay [10], 116%.

In the case of `N#CC(C#N)=C(N)/C(C#N)=C/c1ccc(O)cc1`, the residual activity was 79% (inactive) in assay [1]; 27% in assay [2]; 99% in assay [3]; 100% in assay [4]; 129% in [5]; 94% in assay [6]. Further, the residual activity in assay [8] was 64%.

Consider `COc1cccc(-c2cc(=O)c3ccccc3o2)c1N`, for which the residual activity in assay [1] is 111% (inactive); in assay [3], 90%; in assay [4] it was 33%; in assay [5] it was 106%; in [6], 112%; in assay [7] it was 92%. The residual activity in [8] amounted to 106%; in [9], 117%; in assay [10], 100%.

As usually defined, the residual activity is the signal under treatment as a percentage of the control signal.

(Values after ChEMBL document CHEMBL2218924, “A broad activity screen in support of a chemogenomic map for kinase signalling research and drug discovery” (Biochem J, 2013).)
